Measurements published in PubChem BioAssay (NCI).
Compounds without any hit were thinned out: in the full panel of roughly 83,000, 20% have a hit.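 48-hour exposure, single concentration, 96-well plates; percent growth endpoint where 0 means no net growth. Active: below 10.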 A number with no mark means an inactive call. Active and inactive are the calls of the source.

Columns and labels:
Test in all cases: NCI-60 one-dose screen, 48 h (100 = growth as untreated, 0 = no growth, -100 = all killed)
Conditions in all cases: 10 µM unless noted
[1] = system: SR leukemia
[2] = system: RPMI-8226 leukemia
[3] = system: OVCAR-8 ovarian
[4] = system: OVCAR-5 ovarian
[5] = system: OVCAR-4 ovarian
[6] = system: SK-OV-3 ovarian
[7] = system: IGROV1 ovarian
[8] = system: OVCAR-3 ovarian
[9] = system: HS 578T breast
[10] = system: NCI/ADR-RES ovarian
[11] = system: T-47D breast
[12] = system: BT-549 breast
[13] = system: MDA-MB-435 melanoma
[14] = system: SW-620 colon
[15] = system: MCF7 breast
[16] = system: HCT-116 colon
[17] = system: HCC-2998 colon
[18] = system: KM12 colon

Structure (SMILES)	growth [1]	growth [2]	growth [3]	growth [4]	growth [5]	growth [6]	growth [7]	growth [8]	growth [9]	growth [10]	growth [11]	growth [12]	growth [13]	growth [14]	growth [15]	growth [16]	growth [17]	growth [18]
COc1ccc(-c2cc(-c3cccnc3)nc3sc4c(Cl)nnnc4c23)cc1OC	6.41% (active)	58%	91.4%	118%	96.5%	109%	81.6%	91.9%	89.2%	108%	63.6%	99.9%	104%	50.2%	43.8%	94.8%	115%	95.1%
O=C1C(Nc2ccc(Cl)cc2)=C(I)C(=O)c2ncccc21	4.45% (active)	-2.24% (active)	-65.1% (active)	60.4%	-91.4% (active)	83.3%	-76.2% (active)	-88.3% (active)	39.9%	-0.0242% (active)	-34.2% (active)	53.3%	-80.5% (active)	-27% (active)	-34.3% (active)	-57.3% (active)	79.5%	39.8%
CCCCCCCCCCCCCCCCCCOc1cccc(CC(=O)OCC[N+](CC)(CC)CC)c1	53%	35.4%	41.4%	71.3%	27.6%	103%	37.1%	77.7%	60.8%	103%	52.7%	86.9%	82.1%	78.6%	32.7%	51.7%	56.1%	83.3%
O=C(Nc1ccc2ccccc2c1)c1cc2ccccc2cc1O	82%	49.9%	102%	98.8%	82.9%	94.3%	59.8%	-0.789% (active)	105%	87.6%	83.3%	81.5%	103%	103%	65.9%	92.3%	107%	-36.8% (active)
CCn1cc(C(=O)NN=C2CCCC2)c(=O)c2ccc(C)nc21	99.2%	92.7%	90%	94%	83.7%	91.2%	85%	94.3%	88.8%	89.8%	89%	83.5%	86.9%	93%	83.4%	89.1%	89.6%	94.7%
O=C(NCCCN1CCCCC1)c1ccc(-c2nc3ccc4[nH]ncc4c3c3c2CCCC3)cc1	-18.3% (active)	29.9%	62%	94.6%	54.3%	24.9%	29.2%	67.5%	14.4%	85.2%	86.9%	31.4%	26.7%	24.5%	31.8%	16.8%	76%	20.6%
N#Cc1c(-c2cccc(F)c2)cc(-c2cccnc2)[nH]c1=O	91.3%	98.8%	100%	98.9%	113%	99.6%	110%	108%	104%	105%	93.4%	98.3%	100%	110%	92.4%	103%	112%	103%
COC1=CC(c2ccc[nH]2)=N/C1=C\c1[nH]c(C)c(C(=O)Oc2ccccc2)c1C	6.67% (active)	-13.4% (active)	-13.8% (active)	-41.5% (active)	-48.8% (active)	1.25% (active)	-35.4% (active)	-39.7% (active)	-27.5% (active)	-3.96% (active)	-65.7% (active)	-15.4% (active)	-68.6% (active)	-20.9% (active)	-54.7% (active)	-82.1% (active)	-81.6% (active)	-66% (active)
Cc1ccc(-c2nc3nc(-c4ccc(Cl)cc4)nc(N4CCCNCC4)c3o2)cc1	-44.9% (active)	-48.7% (active)	-58.7% (active)	-98.5% (active)	-83.5% (active)	117%	-83.8% (active)	-95.5% (active)	-50.8% (active)	-66.9% (active)	-36.5% (active)	99.4%	-81.1% (active)	-81.9% (active)	-79.4% (active)	-75.6% (active)	-78.8% (active)	-88.7% (active)
CC1=C2[C@@H](CC1)[C@]1(C)O[C@@](C3CC3)(C[C@H]1OC(=O)CO)[C@H]2OC(=O)/C=C/c1ccccc1	80.4%	84.3%	8.13% (active)	96%	110%	99.3%	100%	95.2%	-14.6% (active)	2.55% (active)	82.2%	6.63% (active)	104%	103%	96.4%	89.4%	88.4%	97.1%
CCCCCO/N=C\c1c2c(O)c3c(O)c(C)c4c(c3c1O)C(=O)C(C)(O/C=C\C(OC)C(C)C(OC(C)=O)C(C)C(O)C(C)C(O)C(C)/C=C\C=C(\C)C(=O)N2)O4 (stereo not given)	13.5%	13.1%	26.7%	49.2%	30.3%	33.9%	31.1%	19.4%	1.16% (active)	25.2%	26.8%	33.1%	15.8%	18.3%	17%	9.51% (active)	6.51% (active)	17.3%
CC[C@H](C)[C@H](NC(=O)[C@H](CCCCN)NC(=O)[C@H](CCCCN)NC(=O)[C@@H](NC(=O)[C@@H](NC(=O)[C@@H](N)Cc1cnc[nH]1)[C@@H](C)CC)[C@@H](C)CC)C(=O)N[C@@H](CCCNC(=N)N)C(=O)N[C@H](C(=O)N[C@@H](Cc1c[nH]c2ccccc12)C(=O)N[C@@H](Cc1ccc(O)cc1)C(=O)N[C@@H](CCCNC(=N)N)C(=O)N[C@@H](CCCCN)C(=O)N[C@@H](C)C(=O)N[C@@H](Cc1c[nH]c2ccccc12)C(=O)N[C@@H](Cc1cnc[nH]1)C(=O)N[C@H](C(=O)N[C@@H](CC(C)C)C(=O)NCC(=O)N[C@@H](CCCCN)C(=O)N[C@H](C(N)=O)C(C)C)C(C)C)[C@@H](C)O	71.9%	56.1%	33.7%	48.4%	77.9%	35%	39.2%	44.9%	11.6%	34.8%	-56.4% (active)	41.9%	23.6%	44.2%	-67.9% (active)	45.1%	25.7%	-11.7% (active)
NS(=O)(=O)c1ccc(C(=O)N=Nc2c(O)[nH]c3c(F)cccc23)cc1	103%	106%	96.7%	99.8%	102%	109%	99.5%	117%	103%	100%	97%	99.7%	107%	100%	96.4%	103%	106%	107%
O=C(N=Nc1c(O)[nH]c2ccccc12)Nc1ccc(Br)cc1	76.7%	66.9%	98.9%	81.4%	102%	97%	85.2%	97.4%	87.4%	97.2%	91.6%	89%	90.4%	91.6%	79.1%	88.6%	104%	92.4%
Fc1ccc(NC(c2ccc(F)cc2)C2CCN(CCCCc3ccccc3)CC2)cc1 (stereo not given)	-40.5% (active)	-17.6% (active)	-21.9% (active)	59.1%	50.6%	64.6%	55.9%	34%	71.7%	49.5%	22.4%	61.1%	43.8%	12.7%	5.18% (active)	-55.4% (active)	16.3%	29.9%
